Measured values from the supplement of paper PMC3334620.
In all, about 33,000 sequences were measured (“E-score (-0.5 to 0.5)”: median about -0.054, highest 2% from about 0.39 on). This is one part of a sample in which the highest values are shown more often than they occur.

molecular target: Ylr278c (UniProt Q05854); test: PBM E-score (8-mer binding enrichment) (E-score (-0.5 to 0.5)); higher = stronger / more preferred TF binding; settings: protein concentration: 200 nM; construct: GST-DNA-binding domain
Method in brief: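 PURExpress in vitro transcription/translation supplied GST-tagged yeast transcription factors, either full-length or DNA-binding domain. Applied at about 100-200 nM to universal all-10-mer Agilent arrays double-stranded by primer extension, the bound protein was detected with fluorescent anti-GST. E-scores, modified Wilcoxon-Mann-Whitney statistics, were given by the Universal PBM Analysis Suite to ungapped eight-base words pooled with their reverse complements after masliner normalisation.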

Chain of UniProt Q05854 (Q05854 whole entry, the tested form may be a part): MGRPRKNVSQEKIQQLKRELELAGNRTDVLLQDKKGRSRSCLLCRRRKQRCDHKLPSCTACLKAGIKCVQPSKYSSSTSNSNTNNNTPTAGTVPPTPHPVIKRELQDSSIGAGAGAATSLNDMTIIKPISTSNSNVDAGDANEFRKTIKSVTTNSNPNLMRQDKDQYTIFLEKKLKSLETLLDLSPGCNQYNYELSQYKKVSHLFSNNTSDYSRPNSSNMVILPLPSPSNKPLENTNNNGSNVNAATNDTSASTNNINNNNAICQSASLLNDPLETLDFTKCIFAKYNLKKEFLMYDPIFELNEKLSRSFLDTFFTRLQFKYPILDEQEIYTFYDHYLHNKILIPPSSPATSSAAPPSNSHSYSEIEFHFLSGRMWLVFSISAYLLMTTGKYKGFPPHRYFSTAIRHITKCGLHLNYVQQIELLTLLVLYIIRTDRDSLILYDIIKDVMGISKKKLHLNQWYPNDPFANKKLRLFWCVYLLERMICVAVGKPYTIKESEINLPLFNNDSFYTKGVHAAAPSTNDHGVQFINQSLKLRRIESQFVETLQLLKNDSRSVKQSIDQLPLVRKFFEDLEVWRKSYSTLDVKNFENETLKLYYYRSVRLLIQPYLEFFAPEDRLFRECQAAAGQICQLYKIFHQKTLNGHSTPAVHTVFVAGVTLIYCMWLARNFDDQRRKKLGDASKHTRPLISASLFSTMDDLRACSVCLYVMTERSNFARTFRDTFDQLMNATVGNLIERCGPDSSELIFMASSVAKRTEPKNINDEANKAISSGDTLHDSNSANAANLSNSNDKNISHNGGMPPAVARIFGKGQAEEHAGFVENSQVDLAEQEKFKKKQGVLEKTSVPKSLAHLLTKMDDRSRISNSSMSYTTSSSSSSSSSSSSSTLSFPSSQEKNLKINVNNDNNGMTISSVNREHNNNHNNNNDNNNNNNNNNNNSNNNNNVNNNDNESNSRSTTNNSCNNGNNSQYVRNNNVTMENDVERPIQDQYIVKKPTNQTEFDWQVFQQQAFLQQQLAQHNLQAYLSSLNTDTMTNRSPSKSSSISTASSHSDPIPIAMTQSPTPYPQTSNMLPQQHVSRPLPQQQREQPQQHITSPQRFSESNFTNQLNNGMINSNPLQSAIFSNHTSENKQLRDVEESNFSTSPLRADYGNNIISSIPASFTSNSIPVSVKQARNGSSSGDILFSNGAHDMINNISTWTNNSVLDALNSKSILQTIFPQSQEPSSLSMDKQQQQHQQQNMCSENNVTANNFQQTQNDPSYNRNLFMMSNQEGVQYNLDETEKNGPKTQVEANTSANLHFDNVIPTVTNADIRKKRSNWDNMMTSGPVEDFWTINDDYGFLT

Sequence | PBM E-score
TCATTCAA | -0.146
GGGAGAAC | -0.0233
ATCATGAT | -0.14
CCCCGGTA | 0.329
CCCGCCGG | 0.384
ACATCCGA | 0.356
AGCTCCGA | 0.47
AGGTAACG | -0.0647
GCCGGCGC | 0.396
AAGGGAAT | -0.149
CCGATTTC | 0.303
ACAGTCAT | -0.24
CTCCGTCA | 0.421
CTGAGGAC | 0.0445
CAGGATCG | 0.00336
CTGGATTC | -0.00018
ATCGCCGC | 0.295
ACGGAATC | 0.32
CCGGAAAC | 0.404
TCTACCCA | -0.14
GCTCTCCC | -0.0961
TCTCGGAA | 0.414
CTCTGATC | -0.271
ACAACCGT | -0.251
ATCGGAGC | 0.458

Sequence | PBM E-score
CAAAAAGG | -0.203
CAGGAGGC | -0.0031
AGACCGGA | 0.335
CCTCCGGA | 0.467
ACGCCGCC | 0.279
AAAATCGA | -0.177
GGAACGGA | 0.398
TCTAAAGA | -0.115
AAGTCCAG | -0.0689
CAGCTCCA | -0.152
GAGCCTAC | 0.0364
GCTTCGGA | 0.367
ATGCCGAC | 0.318
TCCCTGAA | -0.217
AGCCTCCG | 0.381
CAGGTTCC | 0.0369
ACTAGCCT | -0.0654
CCTACAGA | -0.256
GCATCGGC | 0.308
AGGACAAC | -0.163
ATGGAGTG | -0.0888
ACGGACAC | 0.194
ATCTTGAC | -0.292
AGGAGAGA | -0.136
CTCTCGGA | 0.405

Sequence | PBM E-score
ACTGACAG | -0.0502
CCGATTCG | 0.267
CGGATCCA | 0.221
GATACCTA | -0.0272
CAACCGGA | 0.414
CAAGGAGA | -0.105
TAACCGCA | 0.0534
CCCGCGGA | 0.409
AGTCCAAG | -0.236
ATTTCGGC | 0.275
ATTTCTGC | 0.184
GCTCCGAA | 0.464
CGGATATA | 0.393
ACGAAAGA | -0.0168
CGGAGTTA | 0.493
CCCCTGAA | -0.144
CGGGCGGA | 0.405
GATCCAGC | 0.0556
AGCGGAAA | 0.358
GGTCCGGA | 0.446
CCGGGGGA | 0.378
CATCAAGC | -0.0328
CGGACTCC | 0.423
ACCGCCCA | 0.154
GATCGGAC | 0.434

Sequence | PBM E-score
GGCAGCGA | 0.0771
CCGGATAC | 0.384
GAGTCTCC | 0.291
ATCTCCAA | -0.0722
GCTCCGAC | 0.374
CGCTTTTA | 0.129
ATACGGAG | 0.425
GCCTCCGC | 0.361
CCGGAAGG | 0.387
CGGAGTCA | 0.457
CCCAGTCC | -0.0128
ATACTTGA | -0.345
AAATCCAG | -0.0486
ACCAGTCA | -0.036
GACTTTAA | -0.0643
TCCGAACA | 0.429
AAGTCCAT | -0.0494
ACCCCCGA | 0.261
TATTCCGA | 0.453
GATAGTGA | -0.0321
ATCGGCGC | 0.326
CAAACTCC | 0.434
AATACCGC | 0.268
CGGAAAAG | 0.373
CAAGATCC | 0.167

Sequence | PBM E-score
AGCGGACC | 0.252
GGACGGAA | 0.337
GCTGCACC | 0.00051
AGGACCGA | 0.0864
TAATGGGA | -0.256
CACCATCA | -0.0978
CACTTCAC | -0.0647
GGCGGACC | 0.413
GGATCGTA | -0.00905
AATATCTC | 0.0682
GTCCCCGA | 0.217
AACGCGGA | 0.397
CGCAGGGC | 0.049
CTCAAAGA | -0.2
ACATGCTC | -0.0918
CTTAGGTA | -0.0818
AGCCGGGA | 0.272
ACCGGAAG | 0.388
AACTGTGG | -0.0559
GTGGGAAC | -0.189
CGAAAGGC | 0.0796
GCCGCGGA | 0.409
CGCTCCCG | 0.115
CTTCCGAC | 0.273
AGGCGGAA | 0.304

Sequence | PBM E-score
CGAGCTGC | -0.00491
GCTGTCTA | -0.154
GCGGATAA | 0.314
ACGATGAG | -0.0386
ATCTCAAC | -0.00641
TAGGACAA | -0.233
GAAACCTC | 0.0208
CGCGGATA | 0.32
AAGCGGAG | 0.355
CTGCGGGC | 0.276
GGAGTTAC | 0.399
CTCACCTC | -0.0994
AGCTCCTG | -0.0626
ATCGGATC | 0.33
CAGGAGAA | 0.0274
CATTCGGA | 0.339
ACACTAAC | 0.0293
GACGGAGA | 0.453
ATTCCAAG | -0.077
CCCGAGAA | 0.293
ACGAACCA | -0.125
ATTCGGAG | 0.422
CGCTCTAG | -0.113
ACCTCCTG | -0.253
AACCCGGC | 0.313

Sequence | PBM E-score
CGGCGGAA | 0.438
GCAACAGA | 0.0725
ACATTGGG | -0.122
ACCAGGGC | -0.178
GGCCGGCA | 0.394
AGCAATCA | -0.118
TACAGTGA | -0.253
GGGCTCAC | -0.0724
AACCGGTC | 0.198
CAGATTAC | -0.0164
ACTGGAGC | -0.117
TCACCGCA | 0.0213
CGGAGGCA | 0.34
ACTCAACT | 0.0546
ACTAGAAG | -0.121
GCGCCGTA | 0.231
CTGCAACC | -0.27
GCCGGACC | 0.376
AAAATGGT | 0.184
CTTGACAC | -0.193
TGTCGGAA | 0.384
ACGGACGG | 0.209
